# Assay results as given in PubChem BioAssay AID1851 (National Center for Advancing Translational Sciences (NCATS), 2009).
# “And” between values parts separate entries of the source, which are not always exact repeats. Identical values can stand only once. The campaign covered roughly 16,000 compounds. About 5,100 (32%) were called active. About 25% were inconclusive and are not listed. Some of the results follow. Values without a mark were called inactive. The call rests on the fitted dose curve; in most records, active means well fitted curve in the direction sought with a large enough effect; inconclusive means small, poorly fitted or top-dose-only effect, or effect the other way; inactive means no such curve, though single readings can be large or run the other way.
# Molecular target: Cytochrome P450 3A4 (Homo sapiens) (UniProt P08684)
# Experiment: Cytochrome panel assay with activity outcomes
# Settings: recombinant CYP, pro-luciferin dealkylation, luminescence, p450-cyp3a4; series mostly up to 57.1 µM
# On the % scale 0 is the no-effect control and ±100 the full control effect.
# Sequence of Cytochrome P450 3A4 (Homo sapiens) (P08684 whole entry, looked up): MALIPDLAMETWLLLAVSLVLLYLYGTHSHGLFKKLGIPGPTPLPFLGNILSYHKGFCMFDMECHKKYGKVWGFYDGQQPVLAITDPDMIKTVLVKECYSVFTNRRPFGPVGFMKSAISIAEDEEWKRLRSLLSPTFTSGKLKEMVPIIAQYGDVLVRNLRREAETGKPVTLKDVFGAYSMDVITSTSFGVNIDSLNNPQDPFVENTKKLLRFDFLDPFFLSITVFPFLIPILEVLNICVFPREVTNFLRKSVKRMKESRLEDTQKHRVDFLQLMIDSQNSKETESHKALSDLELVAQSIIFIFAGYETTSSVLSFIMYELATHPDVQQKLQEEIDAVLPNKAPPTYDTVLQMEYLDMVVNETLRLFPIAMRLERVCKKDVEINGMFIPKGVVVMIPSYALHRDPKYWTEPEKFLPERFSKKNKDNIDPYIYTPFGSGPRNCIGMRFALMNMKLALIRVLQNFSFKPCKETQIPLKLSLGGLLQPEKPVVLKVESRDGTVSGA
SMILES,AC50,"activity, negative = inhibition"
Cc1cc2ccccc2c[n+]1CC(O)C[n+]1cc2ccccc2cc1C,–,-6.74% [at 11.4 µM]
Cc1ccccc1NC(=O)c1cnc(Nc2nc3ccccc3s2)nc1C,inactive,–
COc1ccc(COc2ccsc2C(=O)Nc2ccc(Cl)c(Cl)c2)cc1,7.08 µM (active),–
O=C(c1ccc(Cl)cc1)N1CCCC(c2ccccc2)=N1,–,13% [at 2.29 µM]
CSCC[C@@H]1NC(=O)C/C=C\[C@@H](C)COC(=O)[C@H](C)COC1=O,–,-24% [at 11.4 µM]
COc1ccc(C(=O)Nc2cc(Cl)ccc2OC(=O)c2ccc(OC)cc2)cc1,22.4 µM (active),–
CC(C)(N=NC(C)(C)C(=N)N)C(=N)N,–,-6.94% [at 11.4 µM]
COc1ccc(S(=O)(=O)N2CCC(NC(=O)Nc3ccc(C)cc3)CC2)cc1,8.91 µM (active),–
COc1ccccc1-c1nccc(NCc2cccc(C)c2)n1,6.31 µM (active),–
CN1[C@@H]2CC[C@H]1CC(OC(c1ccccc1)c1ccccc1)C2 (stereo partly drawn),inactive,–
C[C@H](C(=O)O)c1cccc(Oc2ccccc2)c1,inactive,–
C=CCNC(=O)c1ccc(Cn2c(=S)[nH]c3cc4c(cc3c2=O)OCO4)cc1,7.94 µM (active),–
COc1ccc(-c2nc3cnc(N4CCNCC4)nc3n(Cc3cccc(OC)c3)c2=O)cc1,15.8 µM (active),–
O=C(O)CSc1cc(-c2ccccc2)nc2ccccc12,–,-1.98% [at 11.4 µM]
CC(=O)Nc1sc2c(c1C(N)=O)CCCC2,inactive,–
Cc1cc(N)c2ccccc2[n+]1CCCCCCCCCCCCCC[n+]1c(C)cc(N)c2ccccc21,10 µM (active),–
O=S(=O)(NCCCCCCc1ccccc1)c1cccc2c(Cl)cccc12,2.51 µM (active),–
CC(C)(C)NC(=O)CSC(=Nc1ccc(F)cc1)NC#N,–,-11.3% [at 2.29 µM]
NCCCCCCNS(=O)(=O)c1cccc2c(Cl)cccc12,3.98 µM (active) and 2.51 µM (active),–
O=C(NNC(=O)c1cc(-c2ccc(Cl)c(Cl)c2)nc2ccccc12)Nc1ccccc1,–,-6.22% [at 2.29 µM]
O=C(CN1CCCCC1)Nc1nnc(-c2ccc([N+](=O)[O-])cc2)s1,7.94 µM (active),–
CC(=O)NNC(=O)CCC(=O)Nc1ccccc1,–,6.14% [at 2.29 µM]
C[C@]1(OC(=O)/C=C\c2ccccc2)C[C@@H](O)[C@@]2(O)C=CO[C@@H](O[C@H]3O[C@@H](CO)[C@@H](O)[C@@H](O)[C@@H]3O)[C@H]21,–,9.79% [at 25.6 µM]
NCCCCCCCCCCNS(=O)(=O)c1cccc2c(Cl)cccc12,2.51 µM (active),–
CCC[C@H]1C[C@H](C(=O)N[C@H]([C@@H]2O[C@H](SC)[C@@H](O)[C@H](O)[C@@H]2O)[C@H](C)O)N(C)C1,–,-11.4% [at 25.6 µM]
CCCc1ccc(C2C3=C(CC(C)(C)CC3=O)NC3=C2C(=O)c2ccccc23)cc1 (stereo not drawn),2.82 µM (active),–

SMILES,AC50,"activity, negative = inhibition"
N#C/C(=C\c1ccc(N2CCCC2)c([N+](=O)[O-])c1)c1nc2ccccc2[nH]1,1.58 µM (active),–
c1ccc2c(N3CCOCC3)nc(-c3ccoc3)nc2c1,6.31 µM (active),–
CC12c3ccccc3C(c3ccccc31)C1C(=O)N(Cc3cccnc3)C(=O)C12 (stereo not drawn),1.58 µM (active),–
CCOC(=O)CCN1C(=O)[C@H]2[C@H]3[C@H](O)[C@H](O)C/C(=N/OCC(C)C)[C@H]3CC[C@@H]2C1=O,–,-22.9% [at 11.4 µM]
CC(C)Cn1cnc2c(SCc3ccccn3)nc(N)nc21,–,-22.1% [at 11.4 µM]
CO[C@@H]1COC(=O)C/C=C\[C@H](C)COC(=O)[C@H](C)NC(=O)C/C=C\[C@H]1C,–,-19.1% [at 11.4 µM]
CCn1c(-c2ccoc2C)n[nH]c1=S,inactive,–
O=C(N/N=C/c1ccc(O)cc1)c1ccc(COc2cc(Cl)ccc2Cl)o1,–,-27.3% [at 2.29 µM]
CC(=O)c1cc(NC(=O)c2ccccc2)c(=O)oc1/C=C/N(C)C,25.1 µM (active),–
Cc1ccc(C)c(-c2cc(C(=O)Nc3nccs3)c3ccccc3n2)c1,2.82 µM (active),–
NCCOB(c1ccccc1)c1ccccc1,12.6 µM (active),–
O=C(CCC(=O)Nc1ccccc1)NNC(=O)c1cccs1,–,9.11% [at 2.29 µM]
Clc1cccc(Oc2cnc3ccccc3n2)c1,inactive,–
C=CCn1c(SCC(=O)N2CCc3ccccc3C2)nc2ccccc2c1=O,2.51 µM (active),–
O=C(NOC(=O)c1cc(Br)ccc1Cl)c1cccs1,inactive,–
CC1=C(\C=C/C(C)=C/C=C\C(C)=C\C(=O)O)C(C)(C)CCC1,–,-19.6% [at 25.6 µM]
COC(=O)c1[nH]c2ccc(Br)cc2c1NC(=O)CN1CCN(C2CCCCC2)CC1,14.1 µM (active),–
COC(=O)[C@@]1(Cc2ccc(F)cc2)[C@@H]2C(=CC(=O)[C@H]2CC(=O)C(=O)N(C)C)CN1C(=O)c1ccccc1,10 µM (active),–
O=C(CCN1C(=O)c2ccccc2C1=O)Oc1ccc2ccccc2c1,inactive,–
CN1CCN(C(=O)c2ccc(COc3ccc(C(C)(C)C)cc3)o2)CC1,–,-9.09% [at 2.29 µM]
COC(=O)[C@@]1(Cc2ccccc2)[C@H]2c3cc(C(=O)N4CCCC4)n(Cc4ccc(C)o4)c3C[C@H]2CN1C(=O)c1ccccc1,2 µM (active),–
COc1nc(Cl)nc(Cl)c1Cl (tested in a mixture with another compound),–,3.03% [at 11.4 µM]
COc1ccc(C(=O)Nc2cc(OC)cc(OC)c2)cc1,14.1 µM (active),–
C[C@@H]1/C=C\CC(=O)OC[C@H](C)C(=O)N[C@@H](C)C(=O)OC1,–,-13.1% [at 11.4 µM]
NC(=NCc1ccccc1)NC(=O)c1nc(Cl)c(N)nc1N,inactive,–
CO/N=C\[C@@H](C)[C@H](OCc1ccccc1)C(C)C,–,12.5% [at 11.4 µM]

SMILES,AC50,"activity, negative = inhibition"
CNC(=O)CCc1nc(-c2ccc(C(C)(C)C)cc2)no1,inactive,–
CNNCc1ccc(C(=O)NC(C)C)cc1,–,-12.2% [at 25.6 µM]
Cc1sc(NC(=O)/C=C/c2ccc(C(C)C)cc2)c(C#N)c1C,inactive,–
Cc1noc(C)c1-c1cncnc1N(C)Cc1ccco1,3.16 µM (active),–
CCCCN1C(=O)C(NC(=O)C2CC2)(C(F)(F)F)C2=C1CC(C)(C)CC2=O (stereo not drawn),–,5.27% [at 2.29 µM]
C(/C=C/c1ccco1)=N/N1CCN(c2ccccc2)CC1,inactive,–
CCOC(=O)c1sc(C)c(C(=O)NCC(C)(C)CN(C)C)c1N,inactive,–
N#C/C(=C\Nc1ccccn1)C(=O)c1ccco1,–,-18.7% [at 11.4 µM]
CC(=O)OC[C@@H]1O[C@H](CCO/N=C\[C@@H](C)[C@H](OCc2ccccc2)C(C)C)C=C[C@@H]1OC(C)=O,–,-26.2% [at 11.4 µM]
CN(C)C(=O)c1ccc(-c2cc(NCc3ccccc3)ncn2)cc1,inactive,–
CCCC(c1cc(C(C)(C)C)c(O)cc1C)c1cc(C(C)(C)C)c(O)cc1C,–,5.69% [at 11.4 µM]
COc1ccc(/C=N/NC(N)=S)cc1OC(=O)c1cccc2ccccc12,2.24 µM (active),–
COc1ccc(COC(=O)N/N=C2/C[C@@H](O)[C@@H](O)[C@@H]3[C@@H]4C(=O)N(C(C)(C)C)C(=O)[C@H]4CC[C@@H]23)cc1,–,-13.5% [at 11.4 µM]
CC(=NCCN1CCN(C(=S)Nc2ccccc2)CC1)C1=C(O)CC(C)(C)CC1=O,–,-20.4% [at 11.4 µM]
COc1ccc(C2=CSC(/N=C/c3ccc(F)cc3)=NN2)cc1,–,0.425% [at 2.29 µM]
CCC(C)Nc1nc(OCC(F)(F)F)nc(OCC(F)(F)F)n1 (stereo not drawn),–,4.7% [at 11.4 µM]
CCOc1cc2[nH]c(=S)n(CCCC(=O)NCc3ccco3)c(=O)c2cc1OCC,3.98 µM (active),–
COc1ccc(COC2OC[C@]3(C)[C@H]4C5=C(CN3C(=O)OC(C)(C)C)[C@H](C)C(CO)C(CO)C5CC[C@@H]24)cc1 (stereo partly drawn),7.94 µM (active),–
FC(F)(F)c1nc2ccccc2nc1N/N=C/c1ccc(Cl)cc1,25.1 µM (active),–
C[N+]1(C)CCc2cc3c(cc2[C@@H]1[C@@H]1C(=O)Oc2c1ccc1c2OCO1)OCO3,12.6 µM (active) and 15.8 µM (active),–
O=c1ccnc(SCc2ccc(Cl)cc2)[nH]1,–,-11.7% [at 11.4 µM]
Cc1ccc(NC(=O)c2nnn(-c3cc(C)cc(C)c3)c2N)cc1,–,5.32% [at 2.29 µM]
COc1ccc(C(=O)NNC(=O)Cc2ccc(-c3ccccc3)cc2)cc1OC,6.31 µM (active),–
CCC1CC2CC(NC(C)=O)C1C2 (stereo not drawn),–,0.468% [at 2.29 µM]
COc1ccc2nc(SCC(=O)c3ccco3)[nH]c2c1,11.2 µM (active),–
Cc1cnc(CNc2ncnc3ccc(-c4ccc(N(C)C)cc4)cc23)cn1,10 µM (active),–
